The full list was thinned out, with hits kept by preference.
Insulin prom up – insulin promoter activators in MIN6 cells, imaging, high-content screening, mouse beta cells | z-score at 5 µM | 0.3% of 190,000 active | AID 1625, 2009 | MIN6 insulin promoter-GFP reporter; stronger effect = higher value;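 active means z-score above 3 at 5 µM with at least 500 cells counted in the well; inconclusive means wells under 500 cells, flagged as cytotoxic or low count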
INS promoter inh – inhibitors of insulin promoter-driven GFP, primary screen, imaging, TRM-6 cells (human fetal islet line), eGFP reporter, cell count; reporter expression induced with tamoxifen; inhibition, % at 2 µM; 0.9% of 130,000 active; AID 1273, 2008;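 active means inhibition above the mean plus 3 SD, with well images judged a real hit on visual review, cut at about 60% in these data, passing the limit was not always enough; inconclusive means inhibition over the cutoff but images rejected on review; inactive means inhibition not above the cutoff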
HSV augment – enhancers of HSV replication in host cells, fold increase, host cell viability; HSV replication augmentation in cells; maximum fold increase; 0.005% of 220,000 active; in the data active means maximum fold increase above about 1.5; inconclusive means no clear call, values can overlap the other calls; tested in PC3 cells
ROMK mod – ROMK potassium channel modulators, primary screen, cell-based, thallium flux, MLSMR library. ATP-sensitive inward rectifier potassium channel 1 (Homo sapiens), P48048. B-score at 10 µM. Tet-inducible ROMK, thallium flux fluorescence; actives lie on both sides. 2% of 130,000 active;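 active means signal ratio slope over the read window, or its plate-corrected B-score, at least 3 SD from the plate mean, either direction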;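 further: B-score of the F/F0 ratio slope over 7 to 12 s after thallium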
Target sequence (P48048 whole entry, looked up): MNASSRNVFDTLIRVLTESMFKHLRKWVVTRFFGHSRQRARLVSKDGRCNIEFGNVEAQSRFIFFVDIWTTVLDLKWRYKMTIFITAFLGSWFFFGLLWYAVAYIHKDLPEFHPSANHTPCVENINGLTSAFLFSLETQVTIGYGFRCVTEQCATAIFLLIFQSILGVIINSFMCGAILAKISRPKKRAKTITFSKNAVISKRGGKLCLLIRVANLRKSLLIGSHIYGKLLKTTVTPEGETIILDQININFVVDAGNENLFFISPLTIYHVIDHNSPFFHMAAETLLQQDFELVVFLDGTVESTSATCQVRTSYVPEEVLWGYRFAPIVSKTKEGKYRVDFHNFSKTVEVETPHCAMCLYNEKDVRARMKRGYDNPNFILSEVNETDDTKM
Tb hexokinase – Trypanosoma brucei hexokinase 1 inhibitors, primary screen, biochemical, G6PDH-coupled NADH absorbance, MLSCN library; inhibition, % at 10 µM; AID 1430, 2008; recombinant TbHK1, G6PDH-coupled NADH A340; hexokinase 1 [Trypanosoma brucei]; 0.11% of 220,000 active;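 active means inhibition of 50% or more in the single-dose primary screen; inactive means inhibition below 50%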
Each line names hits and unclear results; the compound was inactive in the other large screens.

Cc1ccc(Oc2nnc(-c3cccs3)c3ccccc23)cc1	INS promoter inh 81.0
O=C(NC(=S)Nc1ccc(S(=O)(=O)Nc2nccs2)cc1)c1cccc(F)c1	INS promoter inh 74.1 (no result: ROMK mod)
C=CCN(CC=C)C(=S)NC(=O)c1ccc(-c2ccccc2)cc1	ROMK mod 10.1 (no result: Insulin prom up)
Cc1ccc(NS(=O)(=O)c2cc(OCC(N)=O)c(C)cc2Cl)cc1C	ROMK mod -3.1 (no result: Insulin prom up)
O=C(COC(=O)c1c(Cl)ccc(Cl)c1Cl)NC(=O)NCc1ccccc1	none
CCOC(=O)c1cccc(NC(=O)C2(S(=O)(=O)c3ccc(C)cc3)CC2)c1	none
CCCOc1ccc(-c2nn(-c3ccccc3)cc2/C=C2\SC(=S)N(C3CCS(=O)(=O)C3)C2=O)cc1 (stereo not given)	Insulin prom up 4.8 (no result: ROMK mod)
Cc1sc2c(c1C)c(=O)n(-c1cccc(C(F)(F)F)c1)c(=O)n2CC(=O)NCc1ccco1	INS promoter inh 69 (no result: Insulin prom up)
CCn1c(=O)n(CC(=O)NCc2ccco2)c(=O)c2ccccc21	none
CCOc1ccccc1N/C=C(\C#N)c1nc2ccccc2n1C	INS promoter inh 72
CN(C)S(=O)(=O)c1cccc(-n2sc3ccccc3c2=O)c1	Tb hexokinase 85.9 (no result: INS promoter inh)
CCOC(=O)N1CCN(C(=O)CCN2C(=O)COc3ccccc32)CC1	INS promoter inh 79
COc1ccc(Nc2oc(COc3ccc(Cl)cc3)nc2C#N)cc1	none (no result: ROMK mod)
O=C(Nc1nc2ccc(SC(F)F)cc2s1)c1ccc(NS(=O)(=O)c2ccc(F)c(F)c2)cc1	none (no result: ROMK mod)
Cc1cccc(C(=O)NC(=S)NNC(=O)COc2ccc(Cl)cc2)c1	ROMK mod 3.3 (no result: INS promoter inh)
Clc1ccc(-n2ncc3c(NCc4ccco4)ncnc32)cc1	ROMK mod 3.9 (no result: Insulin prom up, INS promoter inh)
Cc1cccc(-n2c(=O)[nH]c3c(C(N)=O)nc(CC(C)C)nc32)c1	INS promoter inh 81.8
CC12CC3CC(C)(C1)CC(Nc1nc(N4CCOCC4)nc4ccccc14)(C3)C2	none (no result: INS promoter inh, ROMK mod)
c1ccc(-c2ccc(-c3nccc4ccccc34)[nH]2)cc1	Insulin prom up 4.4 (no result: INS promoter inh, ROMK mod)
Cc1ccccc1C(=O)NNC(=S)NC(=O)c1ccccc1	ROMK mod 2.3
CC(C)CNS(=O)(=O)c1ccccc1C(=O)N1CCCCC1	none (no result: ROMK mod)
COc1ccccc1Nc1nc(NCC2CCCO2)c2ccccc2n1 (stereo not given)	none (no result: ROMK mod)
CS(=O)(=O)ON=C1CCN(S(=O)(=O)c2ccccc2)CC1	Insulin prom up 3.5 (no result: INS promoter inh)
C=C(C)CSc1nc2nc(C)c(Br)cc2[nH]1	INS promoter inh 79.3
COc1cc(/C=N/NC(=O)c2ccc(-n3cccc3)cc2)ccc1O	INS promoter inh 71
COc1ccc(CSC(=N)N)cc1[N+](=O)[O-]	none
CCCCC(c1nnnn1C1CCCC1)N1CCN(C2CCCC2)CC1 (stereo not given)	ROMK mod -3.17
CCCC(=O)c1c(C)c2ccccc2n1C	Insulin prom up 3.01 (no result: ROMK mod)
O=C1C2C(C(=O)N1/N=C/c1cccc([N+](=O)[O-])c1)C1C=CC2C12CC2 (stereo not given)	none
O=C(Nc1nnc(SCC(=O)N2CCCCC2)s1)C1CCCCC1	INS promoter inh 73 (no result: Insulin prom up, ROMK mod)
COC(=O)C1=C(C)NC(=O)CC1c1ccccc1 (stereo not given)	none (no result: ROMK mod)
CCOC(=O)c1sc2nc(C)nc(NCCc3ccccn3)c2c1C	INS promoter inh 94
CC(C)C(=O)NCc1cc(-c2ccccc2)no1	none
Cc1ccc(C(=O)NNC(=S)NC(=O)c2ccco2)cc1	ROMK mod 3.6 (no result: INS promoter inh)
CC(C)(C)c1nc2ccccc2[nH]1	INS promoter inh 80
CCC(CC)NCc1ccc2c(c1)c1ccccc1n2CC	none
CC(C(=O)NCCc1ccc(F)cc1)N1CCN(Cc2ccccc2)CC1 (stereo not given)	none (no result: INS promoter inh)
Cn1c(=O)c2c(nc(N/N=C/c3ccc(OC(=O)c4ccco4)cc3)n2Cc2ccccc2Cl)n(C)c1=O	none
CCCCCn1nc(C)c(/C=N\NC(=O)c2cc(C)oc2C)c1C	INS promoter inh 85 (no result: ROMK mod)
COC(=O)CN1C(c2ccccc2)=Nc2ccc(Cl)cc2C1c1ccccc1 (stereo not given)	ROMK mod -3.1
CCOC(=O)N1CCN(S(=O)(=O)c2ccc(OCC)c(C)c2)CC1	none
Cc1cccc(C)c1N1CCN(c2nc(N(C)C)oc(=O)c2C#N)CC1	none (no result: ROMK mod)
CCOc1ccc(NC(=S)N=Nc2c(O)[nH]c3ccccc23)cc1	ROMK mod 1.21 (no result: INS promoter inh)
Cc1ccnc(N/C=C(/NC(=O)c2ccccc2)C(=O)N/N=C\c2ccc(Cl)cc2)n1	none (no result: INS promoter inh, ROMK mod)
Cc1cc(=O)[nH]c(SCC(=O)NCCC2=CCCCC2)n1	none
FC(F)(F)c1ccc(N2CCN(c3ncnc4c3nnn4Cc3ccccc3Cl)CC2)cc1	none
Cc1ccccc1N=Cc1c(O)n(-c2nccs2)c(=O)c2ccccc12	none
Fc1ccc(C(c2nnnn2Cc2cccs2)N2CCN(C3CCCCC3)CC2)cc1 (stereo not given)	ROMK mod -5.7 (no result: INS promoter inh)
Cc1cc(C)cc(COn2ccnc2)c1	INS promoter inh 68
CC(C)(c1ccccc1)c1ccc(OCC(O)CNC2CCN(Cc3ccccc3)CC2)cc1 (stereo not given)	Insulin prom up inconclusive
Cc1ccc(-n2c(=O)c3ccccc3n(CC(=O)NCc3ccco3)c2=O)cc1	INS promoter inh 73
COc1ccc(-c2cc(=Nc3ccc(C(=O)O)cc3)c3cc(C)ccc3o2)cc1	none
CNCC/C=C1/c2ccccc2CSc2ccccc21	ROMK mod -4.86 (no result: Insulin prom up)
C=CCC1(CC=C)CCCN1C(=O)CC1C(=O)NCCN1Cc1cccc(OC)c1OC (stereo not given)	none (no result: INS promoter inh)
Cc1ccc(N(CN2CCCC2=O)C(=O)c2ccccc2)cc1	none (no result: INS promoter inh, ROMK mod)
O=C(Nc1ccc(Cl)cc1)c1cc2nc(-c3ccco3)cc(C(F)(F)F)n2n1	INS promoter inh 71
COc1ccc(CCNC(=O)C2CCN(S(=O)(=O)N3CC(C)CC(C)C3)CC2)cc1OC (stereo not given)	Tb hexokinase 53.4 (no result: ROMK mod)
CCNC(=O)/C(C#N)=C/c1c(N(Cc2ccccc2)Cc2ccccc2)nc2ccccn2c1=O	none (no result: ROMK mod)
COc1cc2c(cc1OC)C(C)N(C(C)=O)CC2 (stereo not given)	INS promoter inh 81.0 (no result: Insulin prom up)
Cc1ccc(NC(=O)CSc2nnc(Cc3ccccc3)o2)c(C)c1	none
CC(=O)Nc1ccc(NC(=O)Cn2cnc3c(cnn3C(C)(C)C)c2=O)cc1	none
O=C(Nc1ccccc1N1CCCC1)c1ccc([N+](=O)[O-])cc1Cl	none (no result: INS promoter inh)
CC(C)CC(=O)N=C1SC2CS(=O)(=O)CC2N1Cc1ccccc1Cl (stereo not given)	none (no result: INS promoter inh, ROMK mod)
COCCN1CCc2[nH]c(=S)[nH]c(=O)c2C1	none (no result: INS promoter inh, ROMK mod)
O=C(N[C@@H](Cc1ccccc1)C(=O)NC1CCCCCC1)c1ccco1	none (no result: Insulin prom up)
Cc1ccc(C(=O)NNC(=S)NC(=O)c2ccc(Cl)cc2Cl)cc1	ROMK mod 5.8
CC(=O)NC1C(=O)N(CCc2ccccc2)c2ccc(Br)cc21 (stereo not given)	INS promoter inh 71.9 (no result: HSV augment)
O=C(CN1C(=O)C2C3C=CC(C3)C2C1=O)Nc1cccc(S(=O)(=O)N2CCCC2)c1 (stereo not given)	INS promoter inh 100.0
Cc1cc(C2C(C#N)=C(N)Oc3n[nH]c(C)c32)c(C)s1 (stereo not given)	Insulin prom up 3.4 (no result: ROMK mod)
O=C(/C=C/c1ccc([N+](=O)[O-])cc1)c1cccs1	none (no result: INS promoter inh, ROMK mod)
